The list is not random: actives were taken first. Their share in the collection is about 13%.
Pf growth 48h = inhibits P. falciparum growth in the first generation, 48 h. P. falciparum luciferase growth in erythrocytes, 48 h. Potency, µM (titrated, usually from 28.7 µM), for inactives: at the top dose activity change, negative = inhibition, usual class: inhibitors. 310,000 compounds, 5.9% hits. AID 504832; further: potency means the concentration at half of the fitted maximal effect
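First compound was added to culture medium, then infected red cells at 0.1% parasitemia and 2% hematocrit (final). After incubation at 37 C under 5% CO2, luciferase detection reagent was dispensed and light output recorded.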
HCMV antiviral = human cytomegalovirus inhibition | HFF cells, HCMV-luciferase reporter, 72 h; active compounds read low | activity change, negative = inhibition, % at 57.5 µM | 410,000 compounds, 4.5% hits; in the data active means activity change below about -60%; inconclusive means no clear call, values can overlap the other calls; inactive means above about -39%
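After 16 h attachment at 37C, HFF cells received test compound and HCMV-luciferase (1 PFU/cell); reporter luminescence read 72 h later, data normalized against buffer-only and known inhibitor Salinomycin.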
HCV inh = blocks hepatitis C virus; Huh7.5.1 HCVcc-Cre infection, luciferase reporter, 44 h; Potency, µM (highest dose often 41.8 µM), inactives show at the highest dose activity change, negative = inhibition, usual class: inhibitors; 340,000 compounds, 3.4% hits; AID 651820; further: potency means the concentration at half of the fitted maximal effect
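Compounds are dispensed onto cells plated 4 h earlier at 1,000 per well, with HCVcc-Cre virus (about 0.5 moi) added next. Following 44 h of culture, luminescent signal is measured for 15 sec after 15 min with substrate at room temperature.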
Pf growth 96h = inhibits malaria parasite growth, 96 h; Potency, µM (top dose mostly 28.7 µM), for inactives: top-dose activity change, negative = inhibition, actives largely listed as inhibitors; AID 504834; P. falciparum luciferase reporter growth, 96 h; 320,000 compounds, 6.9% hits; further: potency means the concentration at half of the fitted maximal effect
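Readout is luminescence from an integrated firefly luciferase in P. falciparum. Red cells, 2% hematocrit and 0.05% parasitemia final, were cultured with compound through two parasite generations (96 hours) at 37 C, 5% CO2.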
The depositor's hits bear a star; ? = inconclusive; . = no result given; + = active, no number; ! = a repeat was not active; [ ] = dose if it differs, or a comment. Unless noted, the call rests on the fitted dose curve; in most records, active means well fitted inhibition curve with a large enough effect; inconclusive means small, poorly fitted or top-dose-only effect, or another doubt; inactive means no such curve, though single readings can be large or run the other way. On the % scale 0 is the no-effect control and ±100 the full control effect.

SMILES	Pf growth 48h	HCMV antiviral	HCV inh	Pf growth 96h
COc1ccc(N2C(=O)CS(=O)(=O)C23C(=O)N(Cc2ccccc2F)c2ccccc23)cc1Cl (configuration not stated)	.	3	.	.
Cc1cccc(NC(=O)c2sc3nc(-c4ccccc4)cn3c2C)n1	?	?	13µM*	?
CC1(c2ccccc2)CC(C)(C)N(C(=O)CSc2nnc(N)s2)c2ccccc21 (configuration not stated)	?	?	?	5.2µM*
NC(=O)Cn1c(=O)n(-c2ccc(F)c(Cl)c2)c(=O)c2sc3ccccc3c21	.	-2	.	.
c1ccc(CCc2nc(-c3ccccc3)no2)cc1	118%	13	10%	97%
O=C(c1cccc([N+](=O)[O-])c1)N1c2ncnn2C2(CCCCC2)[C@@H]2CCCC[C@@H]21	.	0	.	.
COc1ccccc1C(=O)Nc1cc2c(cc1N1CCCC1)n(C)c(=O)c(=O)n2C	.	11	.	.
COc1ccc(C(CC(=O)NCc2ccc(Cl)cc2)N2Cc3ccccc3C2=O)cc1OC (configuration not stated)	.	2	.	.
O=C(COc1ccccc1)N1c2ccccc2Sc2ccccc21	-30%	-39	?	?
CC(C)OC(=O)c1cccnc1SCC(=O)Nc1ccc(C(F)(F)F)cc1Cl	.	84	.	.
CCCCCc1c(-c2ccc(Cl)cc2)ncn1CCc1ccccc1OC	.	-75*	.	.
Cc1cc(C(=O)N2CCc3c([nH]c4ccccc34)C2c2c(F)cccc2Cl)no1 (configuration not stated)	5.9µM*	-14	-7%	-5%
Cc1cccc(Cn2c(COc3ccccc3)nc3ccccc32)c1	.	13	.	.
COc1ccc(NC(=O)NCCn2nnc3cc(S(=O)(=O)N(C)C)ccc32)cc1	.	6	.	.
NC(=O)CCC1NC(=S)N(Cc2ccccc2)C1=O (configuration not stated)	18%	-67*	2%	17%
CCOc1ccc(C(=O)Nc2ccc(S(=O)(=O)Nc3nc(C)cc(C)n3)cc2)cc1OC	.	6	.	.
Cc1cccc(N(C)S(=O)(=O)c2ccc(-c3cc(C)no3)s2)c1	30%	-74*!	-22%	32%
Cc1cc(C)n(C(C)CC(=O)NCc2ccc(Cl)cc2)n1 (configuration not stated)	.	-11	.	.
COc1cccc(-c2cc(C(F)(F)F)n3nc(C(=O)N4CCCCC4c4cccnc4)cc3n2)c1 (configuration not stated)	3.7µM*	-68*	5.6µM*	?
COc1ccc(OC)c(CNn2c(-c3cccc(C)c3)nc3ccccc3c2=O)c1	.	?	?	8.3µM*
COc1ccc(OC)c(NC(=O)c2cc(=O)c3c(C)cc(C)cc3o2)c1	.	-3	.	.
CCc1cc(=O)oc2cc(C)cc(OCC(=O)NCCc3c[nH]c4ccccc34)c12	1.9µM*	-23	2.2µM*	2.6µM*
COc1ccc(-c2cc(C(=O)Nc3c(C)nn(Cc4ccccc4)c3C)no2)cc1	.	-21	?	4.7µM*
CCc1cccc(-n2c(=O)c3cccnc3n2CC(=O)NCc2ccccc2)c1	.	-21	.	.
CN(c1ccc(OCC(=O)Nc2ccccc2C(=O)O)cc1)S(=O)(=O)c1ccc(Cl)cc1	.	-82*	-8%	.
SMILES	Pf growth 48h	HCMV antiviral	HCV inh	Pf growth 96h
CN(C)CCCCl	.	1	.	.
CCOC(=O)C1CCCN(C(=O)c2ccc3c(=O)n(Cc4ccccc4OC)c(=S)[nH]c3c2)C1 (configuration not stated)	?	-94*	?	-23%
Cc1noc(C)c1COc1ccc(C(=O)NCC(c2c(F)cccc2Cl)N(C)C)cc1 (configuration not stated)	?	2	12%	9.3µM*
O=C(CCNC(=O)c1ccccc1Cl)NNC(=O)c1ccccc1O	-2%	30	?	2%
COc1ccc(OC(F)(F)F)cc1CC1(C)C(=O)Nc2ccc(-c3ccsc3)cc21 (configuration not stated)	.	-82*	.	.
COc1ccc(CCN2C(=O)CC(Cc3ccc(C)cc3)C2=O)cc1OC (configuration not stated)	-10%	-64*	-1%	?
CCC(C)NC(=O)c1cn(CC)c2cc(N3CCN(C)CC3)c(F)cc2c1=O (configuration not stated)	?	4	?	-22%
Cc1ccc2c(c1)cc(C(=O)NCc1ccccc1)n2C	0%	-71*	8%	-9%
O=C(Cc1ccc2c(c1)OCO2)NN=Cc1ccc([N+](=O)[O-])o1	.	-39	10µM*	.
CCC(CC)C(=O)Nc1cc(C(=O)NCCc2ccccc2)ccc1Cl	12%	11	-11%	36%
CC(C)Oc1ccc(S(=O)(=O)N2CCCCC2)cc1NC(=O)C1CSC2(C)CCC(=O)N12 (configuration not stated)	12µM*	?	-21%	?
O=C(CN1c2ccccc2Sc2ccccc21)NNC(=O)Nc1cccc(Cl)c1	-8%	-73*	-20%	-23%
O=C(Nc1cccc(S(=O)(=O)N2CCOCC2)c1)c1cc(S(=O)(=O)N2CCOCC2)c(Cl)cc1Cl	.	-31	?	.
Cc1cccc(OCC(=O)N2CCN(Cc3ccc([N+](=O)[O-])cc3)CC2)c1	12%	-32	?	23%
CCOC(=O)c1c(CSc2ccc(C)cc2)n(C)c2cc(Br)c(O)c(CN(C)C)c12	4.1µM*	-63*	?	10%
Cc1ccc(O)c(-c2cc(C(=O)Nc3ccc(S(=O)(=O)N4CC(C)OC(C)C4)cc3)[nH]n2)c1 (configuration not stated)	0.52µM*	-14	11µM*	292%
CC(C)(C)c1ccc(C(=O)NCC(c2cccs2)S(=O)(=O)c2ccc(F)cc2)cc1 (configuration not stated)	.	-31	.	.
CCN(CCO)CCCC(C)Nc1ccnc2cc(Cl)ccc12 (configuration not stated)	0.15µM*	.	.	0.17µM*
COc1ccc(NC(=O)Cn2nnc(-c3nc(-c4ccncc4)no3)c2N)cc1OC	.	13	.	.
CCN1CCN(C(=O)Cc2coc3ccc4ccccc4c23)CC1	-6%	16	-15%	.
CCCCC(=O)Nc1ccc(C2C(=O)c3ccccc3C2=O)cc1	.	55	10µM*	.
O=Cc1cc2ccccc2nc1SCc1ccc(Cl)cc1	8%	-82*	?	-12%
COc1ccc(CCN2CCCn3c2nc2c3c(=O)n(CC(C)C)c(=O)n2C)cc1OC	?	-30	10µM*	?
O=C1N/C(=C/c2ccc(N3CCOCC3)o2)C(=O)N1c1cccc(Cl)c1	-1%	-100*	?	-4%
Cc1ccc2c(c1C)-c1c(ccc(C)c1C)C(=O)C2=O	.	-96*	11µM*	.
SMILES	Pf growth 48h	HCMV antiviral	HCV inh	Pf growth 96h
COc1ccc(-c2ccc([C@H]3[C@H]4C=CC[C@@H](C)[C@@H]4C(=O)N3Cc3ccccc3)c(F)c2)cc1OC	?	4	-17%[8.37 µM]	?
COc1ccc(-n2c(Cc3cccn3C)nnc2SCC(=O)Nc2ccc(C)cc2C)cc1	?	7	?	6%
COc1ccccc1N(Cc1ccccc1)S(=O)(=O)c1cccc(C(=O)Nc2ncccc2C)c1	12µM*	?	-11%	?
O=C(NC(NC(=S)Nc1ccccc1Cl)C(Cl)(Cl)Cl)c1cccc(Cl)c1 (configuration not stated)	?	-99*	?	71%
Cc1ccn2c(Nc3ccc4c(c3)OCO4)c(-c3ccc(N(C)C)cc3)nc2c1	.	29	.	.
O=C(NC12CC3CC(CC(C3)C1)C2)c1ccc(-c2ccc(Cl)cc2)o1	44%	-24	?	?
CCOC(=O)c1c(CN2CCCCC2)n(C)c2ccc(OC)c(S(=O)(=O)c3ccccc3)c12	10µM*	9	-16%	7.4µM*

Screening results deposited in PubChem by National Center for Advancing Translational Sciences (NCATS).
